# Cruzain inh Det: qHTS Assay for Promiscuous and Specific Inhibitors of Cruzain (with detergent); Potency, µM, inactives show max response, negative = inhibition, usual class: inhibitors; purified cruzain, Z-FR-AMC fluorescence, 0.01% Triton; Cruzipain (Trypanosoma cruzi), P25779; actives 0.43% (n = 200,000);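 note: plate controls were neutral wells for no effect and buffer without enzyme for full effect; nearly all actives have a fitted effect of over 40% in size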
# Target sequence (P25779 123-467 limits assumed): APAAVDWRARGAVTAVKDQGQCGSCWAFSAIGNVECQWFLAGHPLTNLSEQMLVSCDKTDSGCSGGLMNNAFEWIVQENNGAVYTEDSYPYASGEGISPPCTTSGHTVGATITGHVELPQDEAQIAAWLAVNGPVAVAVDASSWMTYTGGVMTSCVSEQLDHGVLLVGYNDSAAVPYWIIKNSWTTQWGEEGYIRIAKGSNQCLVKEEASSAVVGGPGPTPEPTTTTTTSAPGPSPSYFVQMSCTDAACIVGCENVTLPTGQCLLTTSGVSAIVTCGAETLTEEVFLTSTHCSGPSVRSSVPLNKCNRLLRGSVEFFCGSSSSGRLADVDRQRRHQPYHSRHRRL
#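 Enzyme 1.5 nM, Z-FR-AMC 2 uM, NaOAc 100 mM pH 5.5, DTT 5 mM, Triton X-100 0.01%; 15 min RT compound preincubation; kinetic ex360/em450, 60 s delta.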
# Cruzain inh noDet: qHTS Assay for Promiscuous and Specific Inhibitors of Cruzain (without detergent). purified cruzain, Z-FR-AMC fluorescence, no detergent. Cruzipain (Trypanosoma cruzi), P25779. Potency, µM, without a hit: max response, negative = inhibition, most hits filed as inhibitors. actives 2.3% (n = 200,000);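 note: plate controls were enzyme without inhibitor for no effect and buffer without enzyme for full effect; nearly all actives have a fitted effect of over 40% in size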
#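 Detergent-free condition (0.00005% Triton X-100) in acetate buffer pH 5.5 with DTT. 1.5 nM enzyme and compound were pre-mixed 15 min, then 2 uM Z-FR-AMC substrate added; reaction progress from fluorescence change between first and third reads (60 s).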
# The depositor's hits bear a star; ? = inconclusive. The list is not random: actives were taken first. Their share in the collection is about 2.6%. Calls come from the whole dose curve; as a rule, active = well fitted curve in the direction sought with a large enough effect; inconclusive = small, poorly fitted or top-dose-only effect, or another doubt; inactive = no such curve, though single readings can be large; an effect the other way counts as inactive or inconclusive. Potency is the fitted concentration of half-maximal effect.
SMILES,Cruzain inh Det,Cruzain inh noDet
Cc1cc(/C=C2\SC(=S)N(Cc3ccco3)C2=O)c(C)n1-c1ccccc1,-3.9%,10µM*
Cc1cc(C)nc(N/N=C/C2=C(N3CCOCC3)C(=C\c3ccc(Cl)cc3)/CC2)n1,-9.6%,-20.7%
O=C(CSc1nc2ccc(NC(=O)CSc3nnnn3Cc3ccccc3)cc2s1)Nc1ccccc1,-1.2%,10µM*
CCc1ccccc1N1CSC2=C(C#N)C(c3ccccc3F)CC(=O)N2C1 (stereo not drawn),-3.6%,25.1µM*
S=C(Nc1ccccc1)Nc1nc2ccccc2n1CCOc1ccc(Br)cc1,2.6%,7.94µM*
Cc1ccccc1-c1nc(CS(=O)(=O)CC(=O)NCCCc2ccccc2)c(C)o1,-1.7%,?
CCOc1ccc(NC(=O)Cn2c(=O)n(Cc3ccc4c(c3)OCO4)c(=O)c3ccc(C(=O)NC4CCCCC4)cc32)cc1,-3.2%,-22.8%
Cc1ccc(NC(=O)Nc2cn(CC(C)C)c(=O)c3ccccc23)cc1N(C)C,-5.6%,3.5%
CCOc1cc(NC(=S)Nc2cccc(OC)c2)c(OCC)cc1NC(=O)c1ccc(C)cc1,-1.3%,?
CC(=O)NCCNC(=O)CCCn1c(=O)[nH]c2ccsc2c1=O,0.5%,-4.5%
Cc1ccc(NC(=O)CSc2nnc(COc3ccc(Cl)cc3)o2)cc1,-5.7%,1.8%
CC1=CSC2=NC(=O)/C(=C\c3cccn3-c3ccc([N+](=O)[O-])cc3)C(=N)N12,-2.8%,?
O=C(NC1CC(=O)N(c2ccc(F)cc2)C1)C1CCCC1 (stereo not drawn),1.5%,-5.0%
COc1ccc(-c2oc3ncn4nc(COc5ccc(C)cc5)nc4c3c2-c2ccc(OC)cc2)cc1,1.8%,6.8%
CN(C)S(=O)(=O)c1ccc(C(=O)Nc2nnc(Cc3ccccc3)s2)cc1,3.2%,-24.2%
O=C(CSc1nc2c([nH]c3ccccc32)c(=O)n1-c1ccccc1F)Nc1cccc(Cl)c1,-0.2%,12.6µM*
COC(=O)C1=C(C)[C@@H](O)[C@@H](C)[C@](C)(c2cc(OC)c(C)c(OC)c2COc2ccccc2)O1,1.5%,14.4%
COC(=O)N/N=C\c1ccc(-c2cc(Cl)c(Cl)cc2Cl)o1,-4.2%,?
CC(=O)Oc1ccc(C(=O)[C@H]2[C@H]3C(=O)N(c4ccc5ccccc5c4)C(=O)[C@H]3[C@@H]3C=CC=NN32)cc1,-1.6%,?
CCc1nn(-c2cc(Oc3ccccc3)nc(-c3ccccc3)n2)c(N)c1C#N,-6.0%,3.16µM*
COc1ccc(C(=O)c2c(N)c(-c3nc(-c4ccccc4)cs3)c3ccccn23)cc1,-2.9%,7.94µM*
NC(=O)CSc1nnc(-c2cc(-c3cccs3)nc3ccccc23)o1,-10.2%,-18.0%
O=C(NCCCN1CCN(c2ccccc2)CC1)c1nnc(Cc2ccc(F)cc2)o1,-1.9%,8.3%
NC(=S)N/N=C\c1ccccc1OCc1ccccc1,3.16µM*,1.26µM*
COc1ccccc1CNC(=O)C(=O)NCC(c1cccnc1)N1CCN(c2ccc(F)cc2)CC1 (stereo not drawn),-9.7%,?
SMILES,Cruzain inh Det,Cruzain inh noDet
O=C(Cn1c(=O)oc2ccccc21)Nc1nc(-c2ccc(Br)cc2)cs1,1.3%,15.8µM*
Cc1ccc(CCNC(=O)c2nn(C)c3c2CSc2ccccc2-3)cc1,-4.1%,-9.1%
CCN(C(=O)c1cn(C)c(=O)c2ccccc12)c1cccc(C)c1,5.2%,0.5%
CN(C)c1cccc(C(=O)OC(C(=O)Nc2ccc(Cl)cc2C(F)(F)F)c2ccccc2)c1 (stereo not drawn),-10.7%,?
Cc1ccc(-c2csc(N(CCc3ccccc3)C(=O)COc3ccccc3)n2)cc1,3.5%,-20.5%
COC(=O)CSc1nc2cc(OC)ccc2cc1C#N,-3.1%,-10.4%
COc1cc([N+](=O)[O-])ccc1NC(=O)N1CCC2(CC1)Nc1cc(F)ccc1-n1cccc12,-2.7%,25.1µM*
O=C(Nc1cccc(O)c1)c1cc2nc(-c3ccc(Br)cc3)cc(C(F)(F)F)n2n1,7.0%,-1.5%
CCCOc1ccc(Nc2nc(SC)ncc2C(=O)OCC)cc1,-2.7%,24.3%
CCOC(=O)c1sc(NC(=O)c2cc(-c3ccc(C)cc3)nc3ccccc23)c(C#N)c1C,-1.1%,10µM*
CC1(C)C(=O)N(CC(=O)Nc2cccc(F)c2)c2ccc(S(=O)(=O)N3CCCCC3)cc21,-5.6%,8.5%
O=C1C2=C(Nc3ccccc3SC2c2c(F)cccc2Cl)c2ccccc21 (stereo not drawn),-4.5%,-14.0%
Cc1cccc(C)c1Nc1sc(C(=O)c2ccccc2)c(N)c1S(=O)(=O)c1ccccc1,-1.2%,15.8µM*
O=C(Nc1ccc2nc(SCC(=O)N3CCCc4ccccc43)sc2c1)c1cccc(Cl)c1,-4.6%,6.31µM*
O=C1C2C3C=CC(C4CC34)C2C(=O)N1/N=C/c1ccc(-c2cccc([N+](=O)[O-])c2)o1 (stereo not drawn),-8.1%,25.1µM*
COc1ccc(NCc2cc3cc4c(cc3n(CC(=O)Nc3cc(C)ccc3C)c2=O)OCCO4)cc1,-2.7%,-17.4%
CC1=C(c2ccc(C)cc2)S(=O)(=O)N(Cc2ccc(C(=O)Nc3ccc(F)cc3C)cc2)C1=O,12.2%,?
O=C(CCN1CCc2ccccc2C(c2ccccc2)C1)c1ccc2c(c1)OCCO2 (stereo not drawn),28.2µM*,15.8µM*
O=C(NCCc1nc2ccccc2[nH]1)c1ccc(Cl)c([N+](=O)[O-])c1,1.26µM*,2µM*
Cc1cc(-c2ccc(C)c(S(=O)(=O)Nc3ccccc3C(F)(F)F)c2)on1,-8.2%,10.5%
CCN1CC=C2C(C#N)=C(N)C(C#N)(C#N)C(CCc3ccccc3)C2C1 (stereo not drawn),14.1µM*,6.31µM*
Cc1ccc(CN2C(=O)c3ccccc3C2C(=O)NC2CCCCCC2)cc1 (stereo not drawn),-3.0%,2.5%
CCOc1ccc(N/N=C(/C#N)C(N)=O)cc1,-9.1%,-20.8%
Cc1ccc(S(=O)(=O)n2ccc(-c3cccc(OCc4c(F)cccc4Cl)c3)n2)cc1,4.8%,7.94µM*
CN(CC(=O)Nc1cccc(F)c1)S(=O)(=O)c1ccc2c(c1)n(C)c(=O)c(=O)n2C,-2.7%,3.8%
SMILES,Cruzain inh Det,Cruzain inh noDet
COc1cccc(C(=O)c2sc(Nc3ccc(F)c(Cl)c3)nc2N)c1,-0.7%,-28.3%
CCCCCCOc1ccc(/C=c2\s/c(=C(/C#N)C(=O)NCc3ccco3)n(-c3ccccc3)c2=O)cc1,-0.9%,3.16µM*
Cc1ccc(NC(=O)C2CC(=O)N/C(=N/N=C/c3ccco3)S2)cc1C (stereo not drawn),-2.9%,12.6µM*
COc1ccc(N2CC(NC(=O)c3ccc(S(=O)(=O)N4CCOCC4)cc3)CC2=O)cc1 (stereo not drawn),0.0%,-2.4%
CC(=O)NCC(=O)OCC(=O)c1ccc(C)cc1,7.0%,5.8%
COc1cccc(/C=N/N2C(=O)CSC2=S)c1O,?,-28.5%
Cc1ccc(Cn2c(C(=O)Nc3cccc(Cl)c3)cc3sccc32)cc1,-5.4%,25.1µM*
